# From PubChem
# Mtb BioA inh = inhibitors of Mycobacterium tuberculosis BioA enzyme | AID 602481 | hit rate 0.096% among 360,000 | purified M. tuberculosis BioA enzyme, plate reader | inhibition, % at 9.99 µM; in the data active = inhibition above about 40%
# TcdB GH inh = inhibitors of Clostridioides difficile toxin B glycohydrolase; P18177; TcdB glycohydrolase enzymatic assay, plate reader; inhibition, % at 9.99 µM; hit rate 0.24% among 350,000; in the data active = inhibition above about 10%
# PrP UTR inh = inhibition of PrP 5' UTR reporter expression; AID 488862; cell-based PrP 5' UTR mRNA reporter, plate reader; inhibition, % (no concentration beside the values); hit rate 0.35% among 340,000; in the data active = inhibition above about 52%; note: 0 = median of the neutral control wells
# Yp Topo-I inh = Y. pestis Topo-I inhibition via cleavage products | Y. pestis Topo-I cleavage product accumulation, plate reader | activity, % at 10 µM | hit rate 0.064% among 360,000; in the data active = activity above about 50%, passing the limit was not always enough
# PrP UTR cherry = prion 5' UTR mRNA inhibition, cherry-pick retest. shares compounds with PrP UTR inh. cell-based prion protein 5' UTR reporter, plate reader. inhibition, % at 2.5 µM. hit rate 48% among 1,100. AID 504592; in the data active = inhibition above about 54%
# Active calls of the source: *; ? = inconclusive; . = no result shown. An excerpt weighted towards active compounds, which were near 0.57% of everything screened.
SMILES,Mtb BioA inh,TcdB GH inh,PrP UTR inh,Yp Topo-I inh,PrP UTR cherry
Cc1ccc(C(=O)N/C(=C\c2ccc3c(c2)OCO3)C(=O)N2CCOCC2)cc1,11.8,1.0,-27.3,8.6,.
C[C@H](CO)N1C[C@H](C)[C@H](CN(C)Cc2ccccc2)OCCCC[C@H](C)Oc2ccc(NC(=O)Nc3ccc(F)cc3)cc2C1=O,-1.7,-0.9,.,.,.
COc1ccccc1S(=O)(=O)N[C@H]1CC[C@@H](CC(=O)NCc2cc(F)cc(F)c2)O[C@@H]1CO,.,-1.8,.,.,.
CCCCN1C(C)=CC(=C2C(=O)c3ccccc3C2=O)C=C1C,.,1.6,8.7,17.2,.
CCCOc1ccc(C(=O)C(c2ccccc2)N2CCOCC2)cc1 (stereo unspecified),-0.4,.,-21.9,24.7,.
Cc1ccc(C2(c3ccccc3)NC(=O)N(CC(=O)NCc3ccccc3)C2=O)cc1C (stereo unspecified),9.5,-3.1,79.6*,22.5,-3.9
COC(=O)c1cc(C(=O)N2CCN(c3cccc(Cl)c3)CC2)cc([N+](=O)[O-])c1,.,0.8,62.3*,9.7,86.7*
Cc1csc(NC(=O)c2cn3ccccc3n2)n1,-0.7,1.0,75.9*,3.7,?
COc1cc(C(=O)N2CCN(c3cc(Cl)ccc3Cl)CC2)cc(OC)c1OC,11.8,3.0,56.4*,?,88.3*
O=C(Nc1ccccc1F)N1C[C@@H]2N[C@H](C1)C2c1ccc(-c2ccccc2)cc1 (stereo partly specified),.,1.1,.,.,.
O=C(C(Sc1ccccc1)c1ccccc1)N1CCN(c2ccccc2F)CC1 (stereo unspecified),-1.1,.,2.7,54.6*,.
CCCNC(=O)N1C[C@@H](C)[C@H](OC)CN(C)C(=O)c2ccc(NC(C)=O)cc2OC[C@@H]1C,.,0.1,.,.,.
O=C(Nc1cccc(-c2nc3ccccc3s2)c1)C1=COCCO1,.,.,-14.3,10.1,.
COc1ccc(/C=N/NC(=O)c2[nH]c3ccc(Br)cc3c2-c2ccccc2)cc1,.,.,68.1*,13.8,80.9*
CC(=O)OC(C)(C)/C=C/C(=O)[C@](C)(O)C1[C@H](O)C[C@@]2(C)C3CC=C4C(C[C@H](O)C(=O)C4(C)C)[C@]3(C)C(=O)C[C@]12C (stereo partly specified),1.1,.,83.6*,6.1,89.9*
O=C(O)c1cc(NC(=O)c2ccc([N+](=O)[O-])cc2)cc(NC(=O)c2ccc([N+](=O)[O-])cc2)c1,0.6,0.6,-23.5,-14.8,.
O=C(Nc1ccc(COc2ccccc2)cc1)Oc1ccccc1N1CCOCC1,.,2.6,58.6*,1.2,32.3
COCC#Cc1ccc2c(c1)O[C@H](CN(C)C(=O)C1CC1)[C@@H](C)CN([C@@H](C)CO)S2(=O)=O,-0.6,0.0,.,.,.
Cc1ccc(C(=O)/C=C/Nc2ccccn2)cc1,.,.,75.6*,-3.9,61.7*
O=C1CN(C(=O)c2ccc(F)c(S(=O)(=O)N3CCOCC3)c2)c2ccccc2N1,.,-0.3,58.9*,-1.4,35.7
COC(=O)c1ccccc1NC(=O)Cn1c(-c2nonc2N)nc2ccccc21,0.1,0.4,70.3*,16.2,90.7*
C[C@@H]1CCCCO[C@H](CN(C)Cc2ccccc2)[C@@H](C)CN([C@@H](C)CO)C(=O)c2cc(NC(=O)C3CCCCC3)ccc2O1,-0.1,0.0,.,.,.
COc1ccc(-c2noc(CCCC(=O)O)n2)cc1,-1.2,.,56.3*,6.2,29.1
COCC1=C2[C@@H](CCc3ccccc3)OB(O)C[C@@H]2n2c(=O)n(-c3ccccc3)c(=O)n2C1,.,-4.9,.,.,.
COc1ccc(OC)c(-c2nnc3n2N=C(c2ccc(OC)c(OC)c2)CS3)c1,7.3,1.0,56.5*,15.5,82.8*
SMILES,Mtb BioA inh,TcdB GH inh,PrP UTR inh,Yp Topo-I inh,PrP UTR cherry
O=C(NCCc1ccccc1F)c1ccc2c(c1)OCCO2,-1.0,-1.2,88.5*,12.5,92.6*
O=C(CSCc1nc2ccccc2[nH]1)Nc1ccccc1,0.1,.,78.3*,-4.5,-4.6
CN(c1ccccc1)C1CCCCC1NS(=O)(=O)c1ccc(Cl)cc1 (stereo unspecified),.,0.9,-51.1,24.4,.
COc1cc2c(c(OC)c1OC)-c1ccc(O)c(=O)cc1C(NC(C)=O)CC2 (stereo unspecified),5.0,0.1,62.8*,4.6,86.4*
COc1ccc2c3c([nH]c2c1)[C@H](CO)N(C(=O)c1ccncc1)CC31CN(C(=O)Nc2cccc(F)c2)C1,.,1.5,.,.,.
O=C(CS(=O)(=O)c1c[nH]c2ccccc12)Nc1ccc(F)cc1,-0.4,0.4,-5.9,0.9,.
O=C(Nc1nccs1)c1cc2c(s1)CCCCC2,0.3,.,63.7*,-1.7,72.1*
CCCNC(=O)Nc1ccc2c(c1)C(=O)N(C)C[C@H](OC)[C@@H](C)CN(C(=O)CC)[C@H](C)CO2,-0.8,.,.,.,.
Cc1noc(C)c1S(=O)(=O)Nc1ccc2c(c1)CC(=O)N([C@H](C)CO)C[C@@H](C)[C@H](CN(C)Cc1ccc3c(c1)OCO3)O2,-2.5,-0.9,.,.,.
CC1CCc2nc(NC(=O)c3ccco3)sc2C1 (stereo unspecified),-0.6,.,57.5*,4.0,53.6*
C=C(CCO)C1=CCN(S(=O)C(C)(C)C)[C@@H]1CCO (stereo partly specified),-0.9,0.5,-16.9,1.0,.
COc1ccc(OC)c(C2C3=C(COC3=O)Nc3cc4c(cc32)OCO4)c1 (stereo unspecified),-2.5,.,57.6*,2.3,89.8*
COc1ccc(C(=O)N/C(=C\c2ccc3c(c2)OCO3)C(=O)N2CCOCC2)cc1,.,-9.6,76.6*,-1.4,?
C[C@H](CO)N1C[C@H](C)[C@@H](CN(C)C(=O)c2cccc(F)c2)Oc2ncc(-c3cncnc3)cc2C1=O,-2.8,-0.4,.,.,.
COc1c(C)cc(C(=O)C2CCCN(C(=O)c3ccc4[nH]ccc4c3)C2)cc1C (stereo unspecified),1.9,-0.6,77.9*,10.8,-0.3
O=C(C[C@H]1C[C@@H]2c3cc(NS(=O)(=O)c4ccc(F)cc4)ccc3O[C@@H]2[C@@H](CO)O1)NCc1cc(F)ccc1F,-0.6,-0.8,.,.,.
Cc1cc(C)c(S(=O)(=O)Nc2ccc3c4c(cccc24)CC3)c(C)c1,-1.0,.,75.5*,-7.0,89.1*
CCn1c(SCC(=O)Nc2ccc(N(C)C)cc2)nnc1-c1cccc(C)c1,-0.6,.,63.9*,5.0,-6.2
COc1ccc(C(=O)Nc2nc3ccccc3s2)c(OC)c1,0.1,1.0,94.5*,0.5,94.9*
CCCOc1cccc(C2C(C(=O)c3cc4ccccc4o3)=C(O)C(=O)N2c2cc(C)on2)c1 (stereo unspecified),-1.3,0.2,-20.2,2.7,.
CCC(=O)N1CCCCN2[C@H](C1)[C@H](c1ccc(C#Cc3ccccc3F)cc1)[C@@H]2CO,-3.0,-2.3,.,.,.
COc1ccc(/C=N/NC(=O)c2cc3c(OC)ccc(OC)c3[nH]2)cc1O,.,-0.7,60.0*,-32.2,78.2*
CCN(CC)C(=S)Nc1ccc(OC)cc1,.,.,55.5*,3.5,-14.8
COc1ccc(S(=O)(=O)Nc2cccc3c2O[C@H](CN(C)C(=O)Nc2c(C)noc2C)[C@H](C)CN([C@H](C)CO)C3=O)cc1,-2.4,0.5,.,.,.
CO[C@H](CN(C)S(=O)(=O)c1cccc(Cl)c1)[C@H](C)CN([C@H](C)CO)S(=O)(=O)c1cccc(Cl)c1,-2.1,-1.3,.,.,.
